# Experimental data reported in PubChem BioAssay (Tox21).
# Records with an inconclusive call do not appear. Entries that show only a call come without a potency. Calls of active or inactive are those of the source. Calls come from the whole dose curve; as a rule, active = well fitted curve in the direction sought with a large enough effect in the repeat runs; inconclusive = weak or mixed curves; inactive = no such curve, though single readings can be large; an effect the other way counts as inactive or inconclusive.
# Biological target: Luciferin 4-monooxygenase (Photinus pyralis) (UniProt P08659)
# Sequence (P08659 whole entry, looked up): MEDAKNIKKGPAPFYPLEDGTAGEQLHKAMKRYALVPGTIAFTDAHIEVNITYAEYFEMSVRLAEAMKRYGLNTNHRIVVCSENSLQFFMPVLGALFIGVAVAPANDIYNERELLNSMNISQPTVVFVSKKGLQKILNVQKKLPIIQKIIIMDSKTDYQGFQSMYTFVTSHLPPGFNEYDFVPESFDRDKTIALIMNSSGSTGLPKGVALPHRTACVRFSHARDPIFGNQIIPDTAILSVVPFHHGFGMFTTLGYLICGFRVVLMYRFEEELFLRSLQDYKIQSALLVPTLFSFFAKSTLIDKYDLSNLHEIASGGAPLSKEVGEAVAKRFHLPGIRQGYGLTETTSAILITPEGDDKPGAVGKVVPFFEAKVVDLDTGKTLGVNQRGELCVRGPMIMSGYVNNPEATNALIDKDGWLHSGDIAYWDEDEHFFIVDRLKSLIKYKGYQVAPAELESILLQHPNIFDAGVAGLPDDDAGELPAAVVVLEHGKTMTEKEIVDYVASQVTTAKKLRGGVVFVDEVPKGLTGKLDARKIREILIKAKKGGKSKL
# Test: qHTS assay to identify small molecule inhibitors of firefly luciferase (AID 1224835); note: nearly all actives have a fitted effect of over 25% in size
# Conditions: purified P. pyralis luciferase, luminescence inhibition; series mostly up to 115 µM
# How it was run: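 Biochemical qHTS: compounds run as interplate titrations against purified firefly enzyme, with D-luciferin and ATP each at its KM concentration. Light output recorded by CCD imaging.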
# Potency is the fitted concentration of half-maximal effect.
Compound,Potency,"activity change, negative = inhibition"
CCCCCCOC(=O)CCCCC,inactive,–
CC(C)c1ccc(C(=O)N=C(N)N)cc1S(C)(=O)=O,inactive,–
O=C(O)CNC(=O)c1ccccc1I,inactive,–
COC(=O)Nc1nc2ccc(C(=O)C3CC3)cc2[nH]1,19.5 µM (active),–
O=C(O)c1cc(Cl)cc(Cl)c1O,inactive,–
CC/C=C\C/C=C\C/C=C\CCCCCCCC(=O)OCC,inactive,–
CC(C)N(C)C,inactive,–
CCCCCCCCCCCCCCN(C)C,–,-3.07% [at 23.6 µM] (inactive)
Cc1cc(CCC(=O)OCCOCCOCCOC(=O)CCc2cc(C)c(O)c(C(C)(C)C)c2)cc(C(C)(C)C)c1O,inactive,–
C/C(C=O)=C\c1ccccc1,inactive,–
COc1ccc(-c2cc(=S)ss2)cc1,15.5 µM (active),–

# Test system: not listed separately
# Test: qHTS assay to identify small molecule agonists of the constitutive androstane receptor (CAR) signaling pathway - cell viability counter screen (AID 1224836); note: nearly all actives have a fitted effect of over 45% in size
# Conditions: HepG2-CYP2B6-hCAR viability, CellTiter-Fluor, 23 h, PK11195 added to every well; series mostly up to 92.4 µM
# How it was run: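 Double-stable HepG2 hepatoma cells (hCAR plus CYP2B6-2.2kb) are treated for 23 h at 37 C with test compounds in 15-point concentration series. PK11195 at 0.75 uM final is co-added. Cell viability is quantified by CellTiter-Fluor.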
row,Compound,Potency
1,Nc1cccc2c(N)cccc12,24.3 µM (active)
2,COc1cc(NCc2ccc3nc(N)nc(N)c3c2C)cc(OC)c1OC,inactive
3,CCCCCCCC(=O)OCCCCCC,inactive
4,O=CNNC=O,inactive
5,COc1ccc(-n2nc(C(F)F)cc2-c2ccc(S(C)=O)cc2)cc1 (centres undefined),inactive
6,CC(C)(C(=O)c1cccnc1)c1cccnc1,inactive
7,Cc1ccc2c(c1[N+](=O)[O-])C(=O)c1ccccc1C2=O,6.73 µM (active)
8,CC(=O)NNC(C)=O,inactive
9,C[C@H](CS)C(=O)N1CCC[C@H]1C(=O)O,inactive
10,O=C(NC(Cc1cc(=O)[nH]c2ccccc12)C(=O)O)c1ccc(Cl)cc1 (centres undefined),inactive
11,CCN(CC)C(=O)N1CCN(C)CC1,inactive
12,CC(=O)OCC(C)C,inactive
13,COc1ccc(N)c([N+](=O)[O-])c1,inactive
